HIF activator – HIF pathway transcriptional activation; U2OS HRE-luciferase reporter, luminescence; normalized: DMSO 0%, desferrioxamine 100%; activation, % at 7.5 µM (by protocol); 0.32% of 300,000 active; AID 1910;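 active = mean activation of at least 10% of the iron chelator positive control signal, with at least half of replicates also reaching 10%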
KLK7 zymogen act – proKLK7 (human) activation, primary screen; 0.9% of 370,000 active; activation, % at 7 µM; purified proKLK7, EDANS-DABCYL substrate fluorescence; 100% is mature enzyme control, 0% vehicle; P49862;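 active = activation above the mean of all tested compounds plus 3 SD, computed per campaign excluding outliers beyond control limits, cut at about 13% in these data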
GC-A act – GC-A (human) enzyme activation; 0.14% of 370,000 active; AID 1671463; P16066; HEK293 GC-A cells, cGMP TR-FRET, EC30 ANP; 0% at EC30 ANP, 100% saturating ANP; activation, % at 10 µM; in the data active = activation above about 40%
NPR2 activator – GC-B (human) receptor activation; P20594; HEK293-GC-B cells, CNP EC30, cGMP TR-FRET; 0% at EC30 CNP, 100% saturating CNP; activation, % at 10 µM; 0.11% of 370,000 active;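 active = activation at 10 µM reaching about 35% in either raw or pattern-adjusted values, limit read from the data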
* hit, by the source's call; / = not tested or not shown. Shown are actives, neighbours in structure and some others; about 1.3% of the full set was active somewhere.

SMILES	HIF activator	KLK7 zymogen act	GC-A act	NPR2 activator
Cc1sc(NC(=O)c2ccco2)c(CN2CCC(C)CC2)c1C	51*	1	-4	-7
COc1ccc(OC)c(NC(=O)CCC(=O)N(Cc2ccc(OC)c(OC)c2)c2nccs2)c1	0	1	0	-2
COc1ccc(N=Nc2ccc(O)c3ncccc23)cc1	92*	0	5	-3
COc1ccc(NC(=O)CCC(=O)N(Cc2ccc(OC)c(OC)c2)c2nccs2)cc1	170*	1	0	8
CCn1c(COc2ccc(Cl)cc2)nnc1SCC(=O)Nc1ccccc1-c1ccccc1	/	0	-11	-11
c1ccc(CCn2nnc(-c3ccc(N4CCOCC4)cc3)n2)cc1	/	0	0	2
Fc1cccc(/C=N/Nc2nccnc2Cl)c1	78*	0	-1	1
O=C(NCCc1c[nH]c2ccccc12)OCc1cn(Cc2cccc(Cl)c2)nn1	/	1	-7	-3
COc1ccccc1CNC(=O)c1cccc(NC(=O)c2ccccc2)c1	26*	1	4	2
CNC(=O)C1CC(=O)N(c2ccc(OCC(=O)N3CCCC3)cc2)C1 (stereo not given)	29*	0	3	1
Cn1c(=O)c2cc(NC(=O)CCc3ccccc3)ccc2n1-c1ccccc1F	/	9	-2	-1
Oc1ccc(N=Nc2ccc3c(c2)OCCO3)c2cccnc12	14*	-1	2	4
COc1ccccc1CCn1c(N)c(C#N)c2nc3ccccc3nc21	0	-70	-5	-5
Cn1cc(CN2CCC(C(=O)Nc3cccc(-c4cscn4)c3)CC2)cn1	73*	0	0	1
Cc1onc(-c2c(Cl)cccc2Cl)c1C(=O)N=C(N)N1CCCC1	28*	1	2	3
CCCCn1c(CCNC(=O)c2cccs2)nc2ccccc21	-1	0	-7	-6
Cc1ccccc1N=Nc1ccc(O)c2ncccc12	38*	0	2	3
FC(F)(F)c1ccc(CSc2ccccn2)cc1	10.0*	1	4	4
Fc1ccc(N2CCN(C3=Nc4ccccc4Sc4ccccc43)CC2)cc1	/	0	-2	10
CN1C(=O)c2cccc(NC(=O)C3CCCCC3)c2C1=O	0	-8	1	55*
CCOc1ccccc1NC(=O)COc1ccc2c(c1)OCO2	14*	-1	5	5
C/C(=N\NC(=O)c1cc(-c2cccnc2)nc2ccccc12)c1ccc(O)cc1O	36*	0	-2	-4
CN1CCN(C(=S)c2ccc(-c3cc(Cl)ccc3Cl)o2)CC1	0	1	4	50*
COC(=O)[C@H](CC(C)C)N(Cc1cn(CC2CCCCC2)nn1)S(=O)(=O)c1ccccc1Br	/	1	1	1
Cc1ccc(S(=O)(=O)c2nnn3c2nc(N2CCCCC2)c2ccccc23)cc1	1	1	21	26
SMILES	HIF activator	KLK7 zymogen act	GC-A act	NPR2 activator
N#CC1=C(N)Oc2cc(N)ccc2C1c1cccc(F)c1 (stereo not given)	2	1	43*	-2
C/C(=N\NC(=O)c1cc(-c2cccc(OC(C)C)c2)nc2ccccc12)c1cccnc1	0	-4	2	3
COc1ccc(/C=C/c2c(-c3ccc(OC)cc3)oc3ccc(-c4ccc(OC)cc4)cc23)cc1	-2	0	5	3
Cc1ccc(/C=C2/NC(=O)N(Cc3ccc(Br)cc3)C2=O)o1	1	0	3	49*
N#CCCN1CCN(C(=S)c2ccc(-c3cc(Cl)ccc3Cl)o2)CC1	0	0	4	97*
CC(CC(=O)Nc1ccc2c(c1)c(=O)n(C)n2Cc1ccc(Cl)cc1)C(F)(F)F (stereo not given)	/	11	3	4
S=C(c1ccc(-c2ccc(Cl)cc2Cl)o1)N1CCCC1	2	0	8	30
COC(=O)[C@]12C=CCN1[C@H](c1ccc(C(F)(F)F)cc1)c1c(c3ccccc3n1S(=O)(=O)c1ccc(C)cc1)C2	/	0	-5	-4
COc1ccc(C(=O)NCCc2nc3cc([N+](=O)[O-])ccc3n2C)cc1	26*	0	-2	1
Cc1cc(=O)n2c(nc3ccccc32)[nH]1	0	-103	0	-2
COc1ccc(C(=O)Nc2ccc3c(c2)nc(CCNC(C)=O)n3C)cc1	2	0	1	4
Cn1c(SCC(=O)c2ccccc2)nnc1-c1ccco1	13*	0	-3	2
COc1ccc(/C=C/c2cc(-c3ccc(C)cc3)o[n+]2C)cc1	0	32*	9	-1
COc1ccc(NC(=O)/C=C/c2ccc(OC)c(OC)c2)cn1	0	0	-6	-1
CCCCNC(=O)CN1C(=O)COc2ccc(S(=O)(=O)N3CCCCCC3)cc21	46*	0	-2	-11
Cc1ccc(S(=O)(=O)N2CCN(c3ccccn3)CC2)cc1	48*	1	-5	-1
COCCCNC(=O)CSc1nnc(-c2cccnc2)n1C1CCCCC1	/	0	2	16
Cc1nn2c(-c3ccccc3)ccnc2c1-c1ccccc1	5	0	0	-3
O=C1C=C(c2c(O)ccc3ccccc23)c2ccccc2C1=O	/	0	44*	49*
Cc1ccc(S(=O)(=O)c2nnn3c2nc(N2CCOCC2)c2ccccc23)cc1	-1	0	34	38*
CCCOc1ccc(/C=c2\sc3ncnn3c2=O)cc1	0	0	69*	-2
CCOC(=O)CC[C@@H]1CC[C@]2(CCCN(C(=O)C(C)(C)C)C2)O1	/	0	1	0
CN(C)C=Nc1ncc2c3ccccc3n(CCN(C)C)c2c1C#N	1	5	8	6
COCCN(C(=O)c1ccccc1Oc1ccccc1)c1c(N)n(CC(C)C)c(=O)[nH]c1=O	/	0	2	9
CC(=O)CC[C@@H]1CC[C@]2(CCCN(C(=O)c3ccno3)C2)O1	/	0	6	-4
SMILES	HIF activator	KLK7 zymogen act	GC-A act	NPR2 activator
CCN(CC)c1ccc(C(=C2C=CC(=[N+](CC)CC)C=C2)c2ccccc2)cc1	/	1	-44	39*
Cc1ccc(/C=C2/NC(=O)N(Cc3ccccc3F)C2=O)o1	0	2	60*	42*
CC(NC(=O)OCc1ccccc1)C(=O)Oc1cc2oc(=O)cc(-c3ccccc3)c2cc1Cl (stereo not given)	0	24*	8	-1
C[C@H]1CCCN1c1cccc2c1S(=O)(=O)N1CC[C@H](C1)O2	/	0	1	8
CCc1cc2c(-c3ccccc3)cc(=O)oc2cc1OC(C)C(=O)O (stereo not given)	1	3	1	-1
CN(C)C=Nc1ncc2c3ccccc3n(Cc3ccccc3)c2c1C#N	0	0	46*	35*
CC(=O)Oc1ccc(/C=c2\sc3ncnn3c2=O)cc1	0	0	0	-4
CCOc1cc(C(=O)Nc2cc(OC)cc(OC)c2)ccc1OCC(=O)N1CCOCC1	/	0	-3	-3

Compound activity as filed in PubChem BioAssay.
